Data on 21 molecules can be found in PubChem BioAssay (EPA / NIEHS).

The source made the active and inactive calls. How the source made its calls: active means hit-call score of the fitted dose curve at least 0.9, where 1 is the maximum; inactive means score below 0.9.

Settings in all cases: mRNA level, 48 h; actives raise or lower the signal
Read-out in assay [1]: ABC Transporter (ABCB11), ABCB11 (gene 8647)
Put plainly: LTEA_HepaRG_ABCB11: Life Technologies and Expression Analysis (LTEA) Assay for ABC Transporter (ABCB11) using HepaRG (AID 2283463). The procedure, abridged:
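ABCB11 transcript levels are read by Fluidigm TaqMan qRT-PCR after 48 h chemical treatment of human HepaRG cells. Concentrations span 100 uM downward in half-log steps with 0.5% DMSO; gain or loss is fitted against DMSO controls.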

Read-out in assay [2]: ABC Transporter (ABCC2), ABCC2 (gene 1244)
Briefly: LTEA_HepaRG_ABCC2: Life Technologies and Expression Analysis (LTEA) Assay for ABC Transporter (ABCC2) using HepaRG (AID 2283464). The procedure, abridged: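 HepaRG cells were plated 48 h, switched to serum-free induction medium, then exposed in duplicate for 48 h to 8 concentrations (top 100 uM, half-log steps, 0.5% DMSO). ABCC2 mRNA was measured by qRT-PCR normalized to ACTB/GAPDH/POLR2A; bidirectional fitting versus DMSO.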

Read-out in assay [3]: Broad substrate specificity ATP-binding cassette transporter ABCG2 (Homo sapiens) (UniProt Q9UNQ0)
Briefly: LTEA_HepaRG_ABCG2: Life Technologies and Expression Analysis (LTEA) Assay for ABC Transporter (ABCG2) using HepaRG (AID 2283465). The essentials:
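Read-out is ABCG2 mRNA induction or loss quantified by qRT-PCR after 48 h chemical treatment of human HepaRG cells, normalized to three housekeeping genes. Concentrations reached 100 uM top in half-log steps; fitting was bidirectional against 0.5% DMSO.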

Read-out in assay [4]: ATP-citrate lyase (ACLY), ACLY (gene 47)
Put plainly: LTEA_HepaRG_ACLY: Life Technologies and Expression Analysis (LTEA) Assay for ATP-citrate lyase (ACLY) using HepaRG (AID 2283466). The procedure, abridged: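 HepaRG, 48 h exposure, 8-pt half-log dilutions (top 100 uM), 0.5% DMSO. Readout: ACLY mRNA, TaqMan qRT-PCR, housekeeping-normalized (ACTB/GAPDH/POLR2A). Bidirectional curve fit vs DMSO.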

Read-out in assay [5]: Peroxisomal acyl-coenzyme A oxidase 1 (ACOX1) gene, ACOX1 (gene 51)
Briefly: LTEA_HepaRG_ACOX1: Life Technologies and Expression Analysis (LTEA) Assay for Peroxisomal acyl-coenzyme A oxidase 1 (ACOX1) gene using HepaRG (AID 2283467). The procedure, abridged: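 Measured by qRT-PCR against three housekeeping genes: ACOX1 transcript change in human HepaRG cells after 48 h dosing. Concentrations ran up to 100 uM in half-log steps. Curves were fitted bidirectionally relative to 0.5% DMSO.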

Read-out in assay [6]: Alkaline Phosphatase, Placental (ALPP) gene, ALPP (gene 250)
Briefly: LTEA_HepaRG_ALPP: Life Technologies and Expression Analysis (LTEA) Assay for Alkaline Phosphatase, Placental (ALPP) gene using HepaRG (AID 2283468). The procedure, abridged: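 Differentiated human HepaRG cells were plated and cultured 48 h, then exposed in duplicate for 48 h in serum-free induction medium to eight half-log concentrations from 100 uM in 0.5% DMSO. ALPP mRNA was measured by TaqMan qRT-PCR, normalized to ACTB, GAPDH, POLR2A.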

Read-out in assay [7]: Bcl-2 (BAX) gene, BAX (gene 581)
Put plainly: LTEA_HepaRG_BAX: Life Technologies and Expression Analysis (LTEA) Assay for Bcl-2 (BAX) gene using HepaRG (AID 2283470). The procedure, abridged: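 Differentiated human HepaRG cells, plated 48 h then switched to serum-free induction medium, were exposed 48 h to 8 half-log concentrations up to 100 uM in 0.5% DMSO; BAX mRNA measured by qRT-PCR, normalized to ACTB, GAPDH, POLR2A.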

Read-out in assay [8]: adenosine kinase (ADK) gene, ADK (gene 132)
Briefly: LTEA_HepaRG_ADK: Life Technologies and Expression Analysis (LTEA) Assay for adenosine kinase (ADK) gene using HepaRG (AID 2283471). The essentials:
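Differentiated HepaRG cells dosed 48 h in serum-free induction medium, 0.5% DMSO vehicle, eight half-log concentrations from 100 uM, in duplicate. ADK mRNA by TaqMan qRT-PCR normalised to ACTB, GAPDH, POLR2A; bidirectional fit versus DMSO.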

Read-out in assay [9]: Alpha-fetoprotein (AFP) gene, AFP (gene 174)
Briefly: LTEA_HepaRG_AFP: Life Technologies and Expression Analysis (LTEA) Assay for Alpha-fetoprotein (AFP) gene using HepaRG (AID 2283472). The procedure, abridged:
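Human HepaRG cells plated 48 h, then switched to serum-free induction medium and exposed in duplicate for 48 h to 8-point half-log series from 100 uM in 0.5% DMSO. AFP mRNA by qRT-PCR, normalized to ACTB, GAPDH, POLR2A; bidirectional fit versus DMSO.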

Read-out in assay [10]: Bcl-2 (BAD) gene, BAD (gene 572)
Briefly: LTEA_HepaRG_BAD: Life Technologies and Expression Analysis (LTEA) Assay for Bcl-2 (BAD) gene using HepaRG (AID 2283469). The essentials:
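BAD transcript change, measured by qRT-PCR against three housekeeping genes and fitted in both directions relative to 0.5% DMSO, after 48 h chemical treatment of human HepaRG liver cells at concentrations up to 100 uM.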

Chain of Broad substrate specificity ATP-binding cassette transporter ABCG2 (Homo sapiens) (Q9UNQ0 whole entry, looked up): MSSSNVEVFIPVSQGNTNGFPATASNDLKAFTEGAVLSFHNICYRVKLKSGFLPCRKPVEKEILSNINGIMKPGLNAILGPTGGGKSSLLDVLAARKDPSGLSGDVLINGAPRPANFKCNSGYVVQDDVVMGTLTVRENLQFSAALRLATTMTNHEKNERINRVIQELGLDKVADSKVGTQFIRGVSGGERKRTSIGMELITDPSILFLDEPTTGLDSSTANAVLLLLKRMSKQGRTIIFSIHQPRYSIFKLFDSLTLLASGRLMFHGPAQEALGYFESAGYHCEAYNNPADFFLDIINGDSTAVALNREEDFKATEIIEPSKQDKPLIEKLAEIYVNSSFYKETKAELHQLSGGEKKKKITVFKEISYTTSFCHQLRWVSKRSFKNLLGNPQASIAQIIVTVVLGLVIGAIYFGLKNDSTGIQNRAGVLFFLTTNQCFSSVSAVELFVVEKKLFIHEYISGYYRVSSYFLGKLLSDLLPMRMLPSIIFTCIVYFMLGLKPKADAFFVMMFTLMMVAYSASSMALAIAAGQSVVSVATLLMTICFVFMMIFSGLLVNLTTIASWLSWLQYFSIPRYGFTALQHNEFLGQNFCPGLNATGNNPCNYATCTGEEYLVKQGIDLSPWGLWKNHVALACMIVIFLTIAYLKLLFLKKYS

Regarding `CC(C)CC(C)(O)C#CC(C)(O)CC(C)C` (configuration not stated), the molecule was classed as inactive in assay [1], in assay [2], in assay [3], in assay [4], in assay [5] and in assay [6]. Also, the outcome in assay [7], in assay [8] and in assay [9] was inactive.
As a reminder, the AC50 is the concentration giving half of the maximal activity seen. Turning to `CCN(C(=O)c1cc(C)cc(OC[C@H](C)Nc2ccncc2)c1)C(C)C`, the AC50 in assay [1] was 25.1 µM (active); in assay [4], 33.8 µM (active); in assay [5] it was 20.1 µM (active); in [6] it was 6.7 µM (active); in assay [9], 23.7 µM (active). For the same molecule, the outcome in assay [2], in assay [3], in assay [10], in assay [7] and in assay [8] was inactive.
With `CC/C(=C\C(=N/O)C(N)=O)C(C)[N+](=O)[O-]` (configuration not stated), the outcome in assay [1], in [2], in assay [3], in [4], in assay [5] and in [6] was inactive. Further, the call in assay [10], in assay [8] and in assay [9] was inactive.
On to `CC(=O)OCCC(C)C`, for which the molecule was called inactive in assay [1], in assay [2], in assay [3], in [4], in assay [5] and in assay [6]. Moreover, the outcome in [10], in [7], in assay [8] and in assay [9] was inactive.
Take `CCCCC(CC)COC(=O)CCCCCCCCC(=O)OCC(CC)CCCC` (configuration not stated): the molecule was classed as inactive in assay [1], in assay [2], in assay [3], in assay [4], in assay [5] and in assay [6]. The molecule was classed as inactive in assay [10], in [7], in [8] and in assay [9].
Consider `Nc1cccc(N)c1`, for which the molecule was classed as inactive in assay [1], in assay [2], in assay [3], in assay [4], in assay [5] and in [6]. Besides, the call in assay [10], in assay [8] and in [9] was inactive.
For the molecule `CCOCCO`, the call in [1], in [2], in assay [3], in assay [4], in [5] and in assay [6] was inactive. Also, the outcome in assay [10], in assay [7], in assay [8] and in assay [9] was inactive.
As for `CCNc1ccccc1`, the outcome in assay [1], in [2], in assay [3], in assay [4], in [5] and in assay [6] was inactive. Also, the call in assay [10], in [8] and in [9] was inactive.
For the molecule `CCc1cc(SCc2sc(-c3ccc(C(F)(F)F)cc3)nc2CN2CCN(c3ccc(OC)cc3)CC2)ccc1OCC(=O)O`, the AC50 is 8.6 µM (active) in [1]; 93.3 µM (active) in assay [2]; 7.49 µM (active) in assay [3]; 93.4 µM (active) in assay [4]; 92.7 µM (active) in assay [5]; 6.34 µM (active) in [6]. Besides, the AC50 in assay [10] was 87 µM (active); in assay [7], 97.2 µM (active); in assay [8], 90.9 µM (active); in assay [9] it was 7.69 µM (active).
Consider `Cc1ccc(C)c(O)c1`, for which the molecule was classed as inactive in [1], in assay [2], in assay [3], in assay [5], in assay [6] and in [10]. Also, the outcome in [7], in [8] and in [9] was inactive.
Consider `CN(C)c1ccc(Cc2ccc(N(C)C)cc2)cc1`, for which the outcome in assay [1], in [2], in assay [3], in assay [4], in [5] and in assay [8] was inactive. In addition, the figures for the AC50 in assay [6] and in [9] were 61.6 µM (active) and 50 µM (active), respectively.
As for `CC(C)=CCC/C(C)=C/CO`, the outcome in [1], in [2], in [3], in assay [4], in assay [5] and in assay [6] was inactive. The result in assay [7], in [8] and in assay [9] was inactive.
With `CC(C)(O)c1coc(S(=O)(=O)NC(=O)Nc2c3c(cc4c2CCC4)CCC3)c1`, the AC50 in assay [1] is 50 µM (active). The molecule was called inactive in assay [2], in assay [3], in assay [4], in [5], in assay [6] and in assay [8]. In addition, the molecule was classed as inactive in [9].
On to `CC(=O)c1ccc2c(c1)[C@H](NC(=O)c1ccc(F)cc1)[C@@H](O)C(C)(C)O2`, for which the molecule was classed as inactive in [1], in [3], in assay [4], in assay [5], in assay [6] and in assay [8]. Moreover, the result in assay [9] was inactive. For the same molecule, the AC50 in assay [2] was 9.67 µM (active).
In the case of `O=c1n(CC2CO2)c(=O)n(CC2CO2)c(=O)n1CC1CO1` (configuration not stated), in assay [1], the concentration at half-maximal activity (AC50) is 88 µM (active). Further, the result in [2], in assay [3], in assay [4], in [5], in [6] and in assay [8] was inactive. The result in assay [9] was inactive.
For the molecule `CC(=O)OC[C@H]1O[C@@](COC(C)=O)(O[C@H]2O[C@H](COC(C)=O)[C@@H](OC(C)=O)[C@H](OC(C)=O)[C@H]2OC(C)=O)[C@@H](OC(C)=O)[C@@H]1OC(C)=O`, the call in assay [1], in assay [2], in assay [3], in [5], in assay [6] and in assay [10] was inactive. Further, the molecule was called inactive in assay [7], in [8] and in [9].
For the molecule `C=CCCCCCCCCC(=O)O`, the outcome in [1], in [2], in assay [3], in assay [4], in assay [5] and in assay [6] was inactive. Further, the outcome in [9] was inactive. Also, the AC50 in [8] was 0.00684 µM (active).
As to `COC(=O)CC(=O)OC`, the outcome in assay [1], in assay [2], in assay [3], in [5], in [6] and in assay [10] was inactive. The outcome in assay [7] and in [8] was inactive. Also, the AC50 in assay [9] was 50 µM (active).
In the case of `CCC(C)(C)C(=O)O[C@H]1C[C@@H](C)C=C2C=C[C@H](C)[C@H](CC[C@@H]3C[C@@H](O)CC(=O)O3)[C@H]21`, the AC50 in assay [1] is 50 µM (active); in assay [4], 13.5 µM (active). In addition, the molecule was called inactive in assay [2], in assay [3], in [5], in [6], in assay [8] and in assay [9].
Consider `CC(C)=CCCC(C)CCO` (configuration not stated), for which the molecule was classed as inactive in assay [1], in assay [2], in assay [3], in assay [4], in assay [5] and in [6]. In addition, the result in assay [8] and in [9] was inactive.
With `COc1cccc(-c2ccc(/C=C\CN3CCCCCC3)cc2Cl)c1`, the AC50 in [1] was 69.3 µM (active); in assay [2] it was 75.4 µM (active); in assay [3], 37.8 µM (active); in assay [5], 45.2 µM (active); in assay [6], 45.2 µM (active); in [7], 74.5 µM (active). Also, the molecule was classed as inactive in [10], in [8] and in assay [9].
